These results are taken from PubChem BioAssay AID624086 (Broad Institute, 2012).

Calls of active or inactive are those of the source.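 The calls were made as follows: active = fitted half-maximal effect concentration at or below the top concentration tested; inactive = the rest.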

The assay is described as follows: TCF/LEF luciferase signal increase in HEK293T – cell-based, firefly luciferase, dry powder, orthogonal assay for GSK3b inhibitor project, dose response (AID 624086). Particulars: HEK293T TCF/LEF firefly luciferase reporter, 24 h; series mostly up to 26 µM.
With `COc1ccc(-c2nn(-c3ccccc3)cc2C(=O)N(C)C)cc1`, the call was inactive.
As for `Cc1[nH]nc2c1[C@@H](c1cccs1)C1=C(CC(C)(C)CC1=O)N2`, the compound was classed as inactive.
The entry for `COc1ccc(-c2nn(-c3ccccc3)cc2C(=O)O)cc1` is “inactive”; for `CC1(C)CC(=O)/C(=C\c2ccccc2C(F)(F)F)C(=Nc2cc(C(F)(F)F)[nH]n2)C1` it is “inactive”.
The entry for `COc1ccc(-c2nn(-c3ccccc3)cc2/C=N/O)cc1OC` is “inactive”; for `Cc1ccc(-c2nn(-c3ccccc3)cc2/C=N/O)cc1` it is “inactive”; for `CC1(C)CC(=O)C2=C(C1)Nc1n[nH]c(C(F)(F)F)c1C2c1cc(F)ccc1C(F)(F)F` (configuration not stated) it is “inactive”.
The entry for `Cc1[nH]nc2c1C(c1ccc(Cl)cc1)C1=C(CC(C)(C)CC1=O)N2` (configuration not stated) is “inactive”.
For `CC1(C)CC(=O)C2=C(C1)Nc1n[nH]c(C(F)(F)F)c1C2c1cc(F)ccc1OC(F)(F)F` (configuration not stated), the outcome was inactive.
Take `CC1(C)CC(=O)C2=C(C1)Nc1n[nH]c(C(F)(F)F)c1C2c1ccc(F)cc1C(F)(F)F` (configuration not stated): the result was inactive.
In the case of `Cc1ccc(C2C3=C(CC(C)(C)CC3=O)Nc3n[nH]c(C)c32)cc1` (configuration not stated) it was “inactive”.
As to `Cc1[nH]nc2nc3c(cc12)C(=O)CC(C)(C)C3`, the outcome was inactive.
In the case of `CNC(=O)c1cn(-c2ccccc2)nc1-c1ccc(OC)cc1` it was “inactive”; in that of `Cc1[nH]nc2c1C(c1ccc3c(c1)OCO3)C1=C(CC(C)(C)CC1=O)N2` (configuration not stated), “inactive”; in that of `Cc1[nH]nc2c1C(c1ccc(Br)cn1)C1=C(CC(C)(C)CC1=O)N2` (configuration not stated), “inactive”.
In the case of `Cc1[nH]nc2c1C(c1ccc(Cl)s1)C1=C(CC(C)(C)CC1=O)N2` (configuration not stated), the compound was called inactive.
As for `Cc1[nH]nc2c1C(C)C1=C(CC(C)(C)CC1=O)N2` (configuration not stated), the result was inactive.
Take `COc1ccccc1C1C2=C(CC(C)(C)CC2=O)Nc2n[nH]c(C(C)C)c21` (configuration not stated): the compound was called inactive.
The entry for `Cc1[nH]nc2c1C(c1ccccn1)C1=C(CC(C)(C)CC1=O)N2` (configuration not stated) is “inactive”; for `COc1ccccc1C1C2=C(CCCC2=O)Nc2n[nH]c(C)c21` (configuration not stated) it is “inactive”.
On to `Cc1cccc(C2C3=C(CC(C)(C)CC3=O)Nc3n[nH]c(C)c32)c1` (configuration not stated), for which the call was inactive.
For `O/N=C/c1cn(-c2ccccc2)nc1-c1ccccc1`, the outcome was inactive.
With `Cc1[nH]nc2c1C(c1cccs1)C1C(=O)CC(C)(C)CC1=N2` (configuration not stated), the outcome was inactive.
As to `CN(C)Cc1cn(-c2ccccc2)nc1-c1ccccc1`, the compound was called inactive.
Consider `Cc1[nH]nc2c1C(c1ccsc1)C1=C(CC(C)(C)CC1=O)N2` (configuration not stated), for which the compound was classed as inactive.
In the case of `CC1(C)CC(=O)C2=C(C1)Nc1n[nH]c(C(F)(F)F)c1C2c1cc(F)ccc1F` (configuration not stated), the result was inactive.
On to `CC(C)c1ccc(-c2nn(-c3ccccc3)cc2/C=N/O)cc1`, for which the call was inactive.
Take `Cc1[nH]nc2nc3c(c(-c4ccccc4)c12)C(=O)CC(C)(C)C3`: the compound was classed as inactive.
For the compound `COc1ccccc1[C@H]1C2=C(CC(C)(C)CC2=O)Nc2n[nH]c(C(F)(F)F)c21`, the compound was classed as inactive.
In the case of `COc1ccccc1C1C2=C(CC(C)(C)CC2=O)Nc2n[nH]c(C(C)(C)C)c21` (configuration not stated), the result was inactive.
The entry for `Cc1[nH]nc2c1[C@H](c1ccccc1C(F)(F)F)C1=C(CC(C)(C)CC1=O)N2` is “inactive”.
`Cc1[nH]nc2c1C(c1cccc(F)c1)C1=C(CC(C)(C)CC1=O)N2` (configuration not stated): the result was inactive.
